# Source: PubChem
# Nrf2 block = Nrf2 qHTS screen for inhibitors. A549 ARE-Fluc reporter, luciferase luminescence, 18-24 h. Potency, µM (doses to about 46 µM), without a hit: at the top dose activity change, negative = inhibition, hits mostly inhibitors. actives 2.1% (n = 360,000). AID 504444, 2011; further: potency means the concentration at half of the fitted maximal effect; on the % scale 0 is the no-effect control and ±100 the full control effect; nearly all actives have a fitted effect of over 60% in size
#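 Concentration-response testing used A549 ARE_Fluc cells at 5000 cells/well. Following an 18-24 h compound incubation, viability was read by fluorescence (Ex 405/Em 525) and luciferase output by luminescence.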
# IL2 activator = qHTS of IL-2 Activators | activation, % (series mostly up to about 46 µM) | IL-2 activation reporter assay, cell-based qHTS; stimulated with anti-CD3/CD4/CD28 beads; in transgenic mouse T cells | actives 0.065% (n = 360,000); in the data active means activation above about 50%; inconclusive means mostly about 30% to 49%; further: 0% is about no effect
#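 Unstimulated transgenic mouse T cells, 750 per well, received compound and, after 60 minutes, anti-CD3/anti-CD4 bead plus anti-CD28 stimulation. EGFP and DsRed were quantified after 18 hours.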
# A549 tox = Nrf2 qHTS screen for inhibitors: counterscreen for cytotoxicity; A549 ARE-Fluc cells, CellTiter-Fluor viability, 18-24 h; Potency, µM (titrated, usually from 46 µM), for inactives: at the highest dose activity change, negative = cytotoxicity, usual class: inhibitors; actives 0.16% (n = 390,000); further: potency means the concentration at half of the fitted maximal effect; on the % scale 0 is the no-effect control and ±100 the full control effect
#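 A549 ARE_Fluc cells in 5% FBS OPTI-MEM were exposed to compounds in concentration-response for 18-24 h at 37 deg C. Viability was read by CellTiter-Fluor fluorescence (Ex 405/Em 525) after 30 min, before the luciferase read.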
# Nrf2 activator = qHTS of Nrf2 Activators; actives 0.31% (n = 410,000); Potency, µM (doses to about 46.1 µM), without a hit: at the highest dose activation, usual class: activators; AREc32 ARE-luciferase reporter (MCF7-derived line), luminescence, 24 h; further: potency means the concentration at half of the fitted maximal effect; % of control where 0% means no effect; nearly all actives have a fitted effect of over 65% in size
#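 Each well held 1000 AREc32 cells, which were incubated with compound for 24 hr at 37 deg C after overnight attachment, and ARE reporter activity was quantified by firefly luciferase luminescence.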
# * hit, by the source's call; ? = inconclusive; . = no result shown; [ ] = another dose, or the depositor's remark. A selection: hits, their analogues and other compounds. The true share with any hit is near 2.3%. Unless noted, the call rests on the fitted dose curve; in most records, active means well fitted curve in the direction sought with a large enough effect; inconclusive means small, poorly fitted or top-dose-only effect, or another doubt; inactive means no such curve, though single readings can be large; an effect the other way counts as inactive or inconclusive.
SMILES,Nrf2 block,IL2 activator,A549 tox,Nrf2 activator
CC(=O)NC(c1ccc(Cl)cc1Cl)c1ccc2cccnc2c1O (stereo not given),?,-4,-18%,0%
COc1ccc(C2Nc3ccccc3C(=O)N2C2CCCC2)cc1COc1ccc(NC(C)=O)cc1 (stereo not given),-27%,.,-23%,.
COc1ccc(CN(C)C(=O)c2ccc(OCC(=O)Nc3cccc(C(F)(F)F)c3)c(OC)c2)c(OC)c1,16µM*,-1,-21%,4%
Cc1ccc(NS(=O)(=O)c2cccc(C(=O)NC3CCN(Cc4ccccc4)CC3)c2)cc1,?,-4,-14%,2%
CCc1ccc(-c2csc(NC(=O)c3cccnc3)n2)cc1,15µM*,-2,-9%,4%
COc1ccc(NC(=O)CSc2nncn3c2cc2oc(C)cc23)cc1OC,25%,.,-4%,1%
COc1ncccc1C(=O)N1CCCC(N2CCN(c3ccc(F)cc3)CC2)C1 (stereo not given),-22%,-3,0%,0%
OCCN1CCN(c2ncnc3sc4c(c23)CCCC4)CC1,0%,-1,0%,0%
O=C(CC(Nc1ccc(F)cc1)C(=O)O)c1ccccc1 (stereo not given),?,1,1%,20µM*
CN(CCC#N)C(=O)COC(=O)c1ccccc1C(=O)c1ccc(Cl)c([N+](=O)[O-])c1,-27%,-1,-17%,16µM*
CC(OC(=O)CCCSc1nc2ccccc2s1)C(=O)NC(N)=O (stereo not given),16µM*,0,5%,-1%
O=C(Nc1nc2ccc(F)cc2s1)c1ccc([N+](=O)[O-])o1,.,-1,.,3.2µM*
Cc1ccccc1CNC(=O)CN1C(=O)CCCc2ccccc21,?,.,-8%,0%
O=C(CSc1nnc(-c2c[nH]c3ccccc23)o1)N(Cc1ccccc1)c1ccc(F)cc1,18µM*,-3,?,4%
Cc1cccc(NC(=O)C(=O)NNC(=O)c2ccc(C(C)(C)C)cc2)c1,?,1,6.5µM*,2%
O=[N+]([O-])c1cc(C(F)(F)F)ccc1N1CCN(S(=O)(=O)c2ccc3c(c2)CCCC3)CC1,15µM*,-2,-19%,0%
CN(Cc1nccn1C)C(=O)c1cc(COc2ccc3ncccc3c2)on1,21µM*,-2,-7%,0%
CCOC(=O)c1c(C)oc2nc(C)nc(N(C)Cc3ccccc3)c12,13µM*,.,7%,8%
COc1cccc(C(=O)Nc2ccc3nc(SCC(=O)N4CCOCC4)sc3c2)c1,-19%,.,-13%,5%
CC(C)(C)OC(=O)n1c2ccsc2c2cnn(Cc3ccccc3F)c(=O)c21,-9%,.,-2%,.
CC(C)(C)OC(=O)NCCCCCNC(=O)c1[nH]cnc1C(=O)Nc1ccc(Cl)cc1,16µM*,-4,?,-4%
Cc1ccc2oc(/N=C(\N)NC(=O)C(C)(C)C)nc2c1,13µM*,-5,0%,-1%
CC1Cc2cc(S(=O)(=O)NCc3ccc(N(C)C)cc3)ccc2N1C(=O)C1CCC1 (stereo not given),23µM*,.,-2%,5%
O=C(Nc1ccccc1)N1CCCN(c2nccc(C(F)(F)F)n2)CC1,-8%,0,-5%,-1%
Cc1ccc(N(Cc2ccccc2)C(=O)c2ccc(C)c(S(=O)(=O)N3CCOCC3)c2)cc1,15µM*,-1,-18%,1%
SMILES,Nrf2 block,IL2 activator,A549 tox,Nrf2 activator
Cc1ccc(NC(=O)c2cc(NC(=O)CCC(=O)O)ccc2N2CCCCC2)cc1,10%,0,0%,-1%
Cc1nn2c3c(cnc2c1-c1ccccc1)C(=O)CC(c1ccco1)C3 (stereo not given),-25%,-1,-12%,1.3µM*
Cc1cc(N2C(=O)c3ccccc3C2=O)n[nH]1,11%,.,13%,.
CCOc1ncccc1C(=O)Nc1ccc(Cl)c(S(=O)(=O)N2CCCC2)c1,18µM*,-1,-7%,0%
CCNC(=O)c1cccc(NC(=O)c2cc(C3CC3)nc3c2cnn3C(C)C)c1,18µM*,-2,-11%,0%
O=C(Nc1ccc(S(=O)(=O)N2CCOCC2)cc1)c1ccc(S(=O)(=O)N2CCOCC2)cc1,?,0,7%,0%
O=C(Cc1nnc(-c2cc3ccccc3[nH]2)o1)Nc1cc(C(F)(F)F)ccc1Cl,-19%,.,1%,.
O=C(Nc1ccc(N2CCCCC2)c(Cl)c1)c1ncn[nH]1,8.2µM*,1,-1%,0%
CCc1ccc2oc(C(=O)Nc3nc(-c4ccccc4)ns3)c(C)c2c1,-3%,.,3%,3%
O=C(CN1C=NS(=O)(=O)c2ccccc21)Nc1ccccc1F,.,.,2%,0%
COc1ccc(N2CCN(C(=O)c3cnc(N4CCOCC4)c4ccccc34)CC2)cc1,.,.,11%,0%
NS(=O)(=O)c1ccc(N/N=C/c2cn(-c3ccccc3)nc2-c2cccs2)c([N+](=O)[O-])c1,10µM*,-8,13µM*,-2%
CC(=O)c1c(C)nc2nc(-c3ccccc3)nn2c1C,?,.,-1%,15%
CN(C)c1ccc(C(C[N+](=O)[O-])c2c(N)n(C)c(=O)n(C)c2=O)c(F)c1C#N (stereo not given),?,-1,-18%,?
Cn1c(=O)c([N+](=O)[O-])c(N2CCSCC2)c2ccccc21,-16%,0,-12%,0%
N#Cc1nc(NCCO)nc(Nc2ccccc2)n1,7%,.,-7%,.
O=C(Nc1ccc(S(=O)(=O)C(F)F)cc1)c1ccc2c(=O)n3c(nc2c1)CCC3,15µM*,1,-10%,2%
COc1cc(C(=O)Nc2nc(-c3ccc(Cl)cc3)c(C)s2)ccc1OCC(=O)Nc1ccc(F)cc1,21µM*,0,?,0%[9.22 µM]
COC(=O)Cn1c(CN2CCN(c3ccc(F)cc3)CC2)nc2c1c(=O)n(C)c(=O)n2C,18µM*,-4,-5%,-1%
COc1ccccc1N1C(=O)S/C(=C\c2ccc(C)s2)C1=O,5%,88*,-2%,5%
O=C(c1ccc(Cl)cc1)N1CCC(c2nc3ccccc3o2)CC1,-17%,.,0%,1%
CCN(CC)c1ccc(/C=N/n2nnnc2N)c(O)c1,3%,-2,.,3%
Cn1cc(CN2CCCC(C(=O)Nc3cccc(-c4cc5ccccc5[nH]4)c3)C2)cn1 (stereo not given),23µM*,-1,?,-1%
Nc1ccc2cc3[nH]c4cc(N)ccc4c3nc2c1,?,424*,?,?
CC(=O)N1CCc2c(sc3c2c(=O)n(Cc2ccccc2)c(=O)n3Cc2ccccc2F)C1,16µM*,.,-18%,-1%
Cn1cc(S(=O)(=O)N2CCOCC2)cc1C(=O)Nc1ccc(Cl)c(C(F)(F)F)c1,-12%,.,8%,1%
Oc1ccc(-c2nn[nH]n2)c2cccnc12,2%,.,3%,.
COc1ccc2sc(N(Cc3cccnc3)C(=O)c3cccs3)nc2c1,.,.,?,0%
CCn1c(=O)[nH]c2cc(C(=O)Nc3cc(C)cc(C)c3)ccc2c1=O,16µM*,0,11%,0%
